Hit rate of the full screen: of about 11,000 compounds, about 310 (2.8%) were called active. Rule as the data show it: active = activity change below about -85%; inactive = the rest. This excerpt belongs to a sample that is enriched for actives.
These compounds were tested on intestinal alkaline phosphatase [Mus musculus] (assay: mouse intestinal phosphatase enzyme activation – biochemical, luminescence, single concentration, confirmation (AID 434970)). Conditions: purified mouse IAP, CDP-Star luminescence, 30 min, at 10 µM; activation factor: measured here: IAP activation factor, stronger effect = higher value; activity change, negative = activation: stronger effect = lower value.

SMILES | activation factor | activity change, negative = activation
O=C(NCc1ccncc1)c1nnc(Cc2c(F)cccc2Cl)o1 | 0.951 | 4.9% (inactive)
S=C(NCCNCc1ccccc1)NC1CCCCC1 | 1.18 | -18% (inactive)
O=C(CC1Sc2ccccc2NC1=O)OCC(=O)N1CCc2ccccc21 (stereo unspecified) | 1.11 | -10.6% (inactive)
O=C(NCCSCc1ccco1)Nc1cc(Cl)cc(Cl)c1 | 1.27 | -27.2% (inactive)
O=C(Nc1ccc(S(=O)(=O)N2CCCCCC2)cc1)C1CCCO1 (stereo unspecified) | 0.946 | 5.4% (inactive)
C=CCn1cc(CN2CCC(C(=O)Nc3cccc(-c4cccc(Cl)c4)c3)CC2)c(C)n1 | 3.74 | -274% (active)
COc1cc(NC(=O)C2CCCN(c3ncccn3)C2)cc(OC)c1 (stereo unspecified) | 1.11 | -10.6% (inactive)
Cc1cc(NC(=O)Nc2ccc(Cl)c(Cl)c2)n(-c2ccccc2)n1 | 2.79 | -179% (active)
O=C(Nc1ccc(Br)cc1)NC1CCCCCCC1 | 2.74 | -174% (active)
Cc1ccc(NC(=O)CS(=O)CC(=O)NCC2CCCO2)cc1 (stereo unspecified) | 1.07 | -6.55% (inactive)
C/C(=N\OCC(=O)N/N=C/c1ccccc1O)c1cccs1 | 1.01 | -1.25% (inactive)
Cc1ccccc1NC(=O)CCN1CCN(Cc2ccccc2)CC1 | 1.13 | -13.2% (inactive)
CCN(CC)CCCNC(=O)C1c2cc(OC)c(OC)cc2C(=O)N(C)C1c1cccs1 (stereo unspecified) | 1.04 | -4.25% (inactive)
O=C1CC(c2nc3ccccc3[nH]2)CN1c1ccccc1 (stereo unspecified) | 0.951 | 4.9% (inactive)
CCc1ccccc1NC1=NCC(=O)N1Cc1ccccc1 | 1 | -0.1% (inactive)
O=C(Nc1ccccc1)Nc1ccc(Cl)c(S(=O)(=O)N2CCOCC2)c1 | 1.53 | -53.4% (inactive)
CC[C@]12c3[nH]c4ccc(OC)cc4c3CCN1C(=O)C(CC(=O)NCc1cccc(C(F)(F)F)c1)C[C@@H]2C(=O)N1CCN(C(=O)c2ccco2)CC1 (stereo partly specified) | 0.989 | 1.05% (inactive)
Cc1ccc(NC(=S)NC2CCCCC2)cc1S(=O)(=O)N(C)C | 1.3 | -29.9% (inactive)
Cc1cc(Cl)ccc1NC(=S)NCCC(c1ccccc1)c1ccccc1 | 2.05 | -105% (active)
Cc1ccccc1NC(=S)NC(NC(=O)c1ccccc1C)C(Cl)(Cl)Cl (stereo unspecified) | 2.07 | -107% (active)
Cc1cc(Cl)cc(C)c1OCC(=O)O | 1.06 | -5.8% (inactive)
CCCC1(C(=O)OCC)NC(c2cc(OC)c(OC)c(OC)c2)C2C(=O)N(CC)C(=O)C21 (stereo unspecified) | 0.957 | 4.35% (inactive)

SMILES | activation factor | activity change, negative = activation
CC(C)(C)OC(=O)CC[C@@H](C(=O)NCCCCCCCCCCC(=O)N1CCN(C(=O)OC(C)(C)C)CC1)n1cc(CCCCCNC(=O)OC(C)(C)C)nn1 | 1.51 | -51% (inactive)
CCn1nnnc1SCC(=O)Nc1cc(C)on1 | 0.966 | 3.35% (inactive)
S=C(NCCN(C1CCCCC1)C1CCCC1)Nc1cccc(Cl)c1 | 1.69 | -68.5% (inactive)
Cc1cc(C(F)F)nn1CC(=O)N1CCSCC1 | 0.984 | 1.65% (inactive)
Cc1ccc(NC(=O)Cn2cccc2)c(C)c1 | 1.01 | -1.25% (inactive)
O=C(Nc1nccs1)C1CC2CCC1C2 (stereo unspecified) | 1.01 | -0.6% (inactive)
CCN(CC)S(=O)(=O)c1ccc(Cl)c(C(=O)Oc2cccnc2)c1 | 0.919 | 8.05% (inactive)
S=C(NCc1ccccc1)NCc1ccc(CNC(=S)NCc2ccccc2)cc1 | 1.39 | -39.4% (inactive)
O=C1CC(c2ccco2)Sc2nc3ccccc3n21 (stereo unspecified) | 0.801 | 19.9% (inactive)
O=C(Nc1ccc(-n2ccc(C(F)(F)F)n2)cc1)Nc1cccc(Cl)c1 | 1.92 | -91.7% (active)
O=C(NCCOc1ccccc1F)Nc1ccc(Br)cc1 | 1.46 | -45.9% (inactive)
COc1cccc(NC(=O)NC2CCN(Cc3nnnn3Cc3ccc4c(c3)OCO4)CC2)c1 | 1.58 | -58.1% (inactive)
Cc1ccc(NC(=O)C2CCN(S(=O)(=O)c3ccc(N4CCCC4=O)cc3)CC2)cc1Cl | 1.79 | -79.3% (inactive)
Cc1noc(C)c1S(=O)(=O)N1CCC(C(=O)NCCN2CCC(C)CC2)CC1 | 1.01 | -1.4% (inactive)
CCn1c(CNc2ccc(OC)cc2)nnc1SCC(=O)Nc1ccc(F)cc1 | 1.08 | -7.7% (inactive)
CN(C)S(=O)(=O)Oc1cccc(C(=O)Nc2ccc(Cl)c(Cl)c2)c1 | 0.948 | 5.2% (inactive)
CCN(CC)S(=O)(=O)c1cccc(NC(=O)Nc2cccc(C(F)(F)F)c2)c1 | 4.57 | -357% (active)
CCN(CC(=O)Nc1ccc2c(c1)OCO2)Cc1nc2ccccc2c(=O)[nH]1 | 1.23 | -23.5% (inactive)
COc1cccc(NC(=O)NC2CCCCCCC2)c1 | 2.67 | -167% (active)
COc1cccc(-c2csc(NC(=O)Nc3ccccc3)n2)c1 | 2.11 | -111% (active)
COc1ccc(C2=NO[C@@H]3C(=O)N(c4cccc(C)c4C)C(=O)[C@H]23)cc1OC | 0.93 | 6.95% (inactive)
